# PubChem BioAssay AID2330 (Broad Institute, 2010)
# Among all 37,000 compounds or so, about 2,800 (7.6%) were called active. About 1% were inconclusive and are not listed. The sample as a whole holds a higher share of actives than the screen did. A number with no mark means an inactive call. Cut-off read from the data, not from the text of the source: active = inhibition above about 80%; inconclusive = no clear call, values can overlap the other calls; inactive = below that.
# Assay: NOMO-1 AML cell viability reduction, primary screen, STK33 inhibitor project, CellTiter-Glo luminescence (AID 2330)
# Conditions: NOMO-1 AML viability, 72 h, stronger effect = higher value, concentration not given here
row,SMILES,inhibition
1,Cc1ccc(S(=O)(=O)N(C)CC(=O)Nc2ccc(C#N)cc2)cc1,-13.1%
2,COc1ccc(NC(=O)N(C)C[C@@H]2Oc3c(NC(=O)Nc4cccc5ccccc45)cccc3C(=O)N([C@@H](C)CO)C[C@H]2C)cc1,33.8%
3,CC(C)NC(=O)N(C)C[C@H]1Oc2ccc(NC(=O)Cn3cnnn3)cc2CC(=O)N([C@H](C)CO)C[C@H]1C,36.1%
4,C[C@H]1CN([C@@H](C)CO)C(=O)c2cccc(NS(=O)(=O)c3ccc(Cl)cc3)c2O[C@@H]1CN(C)Cc1ccc(Oc2ccccc2)cc1,44.7%
5,Cc1noc(C)c1NC(=O)Nc1cccc2c1O[C@H](CN(C)C(=O)Nc1ccccc1)[C@@H](C)CN([C@H](C)CO)C2=O,30.8%
6,CC(C)(C)c1ccc(OCC(=O)Nc2cccc(NC(=O)c3ccccc3)c2)cc1,25.3%
7,C[C@H]1CN([C@@H](C)CO)C(=O)Cc2cc(NC(=O)CCCCCC(=O)Nc3ccccc3N)ccc2O[C@@H]1CN(C)Cc1ccncc1,19.5%
8,O=C(CCn1cnc2ccccc2c1=O)Nc1cccc(C(F)(F)F)c1,-23.9%
9,C[C@@H]1CN([C@H](C)CO)C(=O)c2cc(NC(=O)Nc3ccc(F)cc3)ccc2O[C@@H]1CN(C)Cc1ccc(Cl)c(Cl)c1,62.8%
10,COC(=O)c1c(NC(=O)c2cc(-c3ccccn3)nc3ccc(Br)cc23)sc(C(=O)N(C)C)c1C,85.7% (active)
11,COC(=O)c1scc(S(=O)(=O)C(C)(C)C)c1-n1cccc1,100% (active)
12,C[C@H](CO)N1C[C@H](C)[C@@H](CN(C)S(=O)(=O)c2ccc(Cl)cc2)Oc2ccc(NS(=O)(=O)c3cn(C)cn3)cc2C1=O,13.1%
13,Cc1c(CCC(=O)O)c(=O)oc2cc(OCc3ccc(Br)cc3)ccc12,19.3%
14,Cc1ccc(C(=O)NC(NCc2ccco2)(C(F)(F)F)C(F)(F)F)cc1,39.2%
15,CC(C)NC(=O)Nc1ccc2c(c1)CC(=O)N([C@H](C)CO)C[C@@H](C)[C@@H](CN(C)C(=O)Nc1ccc3c(c1)OCO3)O2,21.8%
16,O=C(CSc1nnc(-c2ccccc2Cl)n1-c1ccccc1)Nc1ccc([N+](=O)[O-])cc1,18.6%
17,COc1ccc(N(CC(=O)Nc2ccccc2F)S(C)(=O)=O)cc1,40.4%
18,C[C@@H]1CC[C@]2(C(=O)O)CC[C@]3(C)C(=CCC4[C@@]5(C)CC[C@H](O)[C@](C)(C(=O)O)C5CC[C@]43C)C2[C@]1(C)O (some centres undefined),29.2%
19,C[C@@H]1CCCCO[C@H](CN(C)S(=O)(=O)c2ccccc2)[C@@H](C)CN([C@H](C)CO)C(=O)c2cc(NC(=O)Nc3ccc(F)cc3)ccc2O1,33.7%
20,COc1ccc(NC(=O)Nc2cccc3c2O[C@H](CN(C)S(=O)(=O)c2cccs2)[C@H](C)CN([C@@H](C)CO)C3=O)cc1,34.9%
21,C[C@@H]1CN([C@H](C)CO)C(=O)c2cccc(NC(=O)Nc3ccccc3)c2O[C@H]1CN(C)Cc1ccccc1,75.5%
22,C[C@H](CO)N1C[C@H](C)[C@H](CN(C)C(=O)Nc2ccccc2)Oc2c(NC(=O)Nc3ccc(C(F)(F)F)cc3)cccc2C1=O,96.2% (active)

row,SMILES,inhibition
1,Cc1ccc(-c2nc(S(=O)(=O)c3ccc(Br)cc3)c(SCC(N)=O)o2)cc1,11.1%
2,C[C@@H]1CN([C@@H](C)CO)C(=O)c2cc(NC(=O)Nc3cccc4ccccc34)ccc2O[C@@H]1CN(C)C(=O)Nc1cccc2ccccc12,76.6%
3,C[C@@H]1CN([C@H](C)CO)C(=O)c2cc(NC(=O)CCCCCC(=O)Nc3ccccc3N)ccc2O[C@@H]1CN(C)S(=O)(=O)c1ccc(Cl)cc1,53.5%
4,O=C(NCc1ccco1)c1ccc2c(c1)C(=O)N(Cc1cccnc1)C2=O,20%
5,CCc1cc(C(=O)OC)c(NC(=S)Nc2ccc(OC)cc2[N+](=O)[O-])s1,22.2%
6,O=C(Oc1ccccc1)c1cccc(COC(=O)c2cc3ccccc3oc2=O)c1,5.03%
7,C[C@H]1CN([C@@H](C)CO)C(=O)Cc2cc(NC(=O)Nc3cccc4ccccc34)ccc2O[C@H]1CN(C)CC1CC1,26.7%
8,CC(C)NC(=O)N(C)C[C@H]1Oc2ccc(NS(C)(=O)=O)cc2CC(=O)N([C@@H](C)CO)C[C@@H]1C,-17.4%
9,Cc1ccc(S(=O)(=O)Nc2ccc3c(c2)C(=O)N([C@H](C)CO)C[C@H](C)[C@H](CN(C)Cc2ccc(Cl)c(Cl)c2)O3)cc1,91% (active)
10,Cc1ccc2nc(C)c3c(c2c1)N(c1ccccc1)CC3,122% (active)
11,S=C(NCC1CC1)Nc1ccc(Cl)cc1,34.8%
12,Cc1cc(C(=O)Nc2cccc3c2O[C@@H](CN(C)C(=O)Nc2ccc4c(c2)OCO4)[C@H](C)CN([C@@H](C)CO)C3=O)n(C)n1,11.4%
13,C[C@@H]1CN([C@H](C)CO)C(=O)c2cccc(NC(=O)c3nc4ccccc4s3)c2O[C@H]1CN(C)S(=O)(=O)c1ccc(Cl)cc1,61.5%
14,C[C@H](CO)N1C[C@H](C)[C@@H](CN(C)Cc2ccc(C(=O)Nc3ccccc3N)cc2)Oc2c(NC(=O)c3ccc(-c4nccs4)cc3)cccc2C1=O,138% (active)
15,COc1ccc(CNC(=O)c2c(C)oc3c2cc(OC(C)=O)c2ccccc23)cc1,43%
16,C[C@@H]1CN([C@H](C)CO)C(=O)c2cccc(NC(=O)Nc3ccc(F)cc3)c2O[C@@H]1CN(C)Cc1ccc(C(F)(F)F)cc1,35.7%
17,Cc1noc(C)c1S(=O)(=O)Nc1ccc2c(c1)CC(=O)N([C@@H](C)CO)C[C@@H](C)[C@@H](CN(C)C(=O)Nc1ccc(C(F)(F)F)cc1)O2,14.7%
18,C[C@H]1CN([C@@H](C)CO)C(=O)c2cc(NC(=O)Cc3cn(C)c4ccccc34)ccc2O[C@H]1CN(C)Cc1ccc(Cl)c(Cl)c1,84% (active)
19,C[C@H]1CN([C@@H](C)CO)C(=O)c2cccc(NC(=O)CCCCCC(=O)Nc3ccccc3N)c2O[C@@H]1CN(C)S(=O)(=O)c1cn(C)cn1,5.62%
20,CC(C)NC(=O)N(C)C[C@H]1Oc2c(NS(C)(=O)=O)cccc2C(=O)N([C@@H](C)CO)C[C@H]1C,12.9%
21,COc1ccc(NC(=S)NCc2cc(C)n(C)n2)cc1OC,6.06%
22,C[C@H](CO)N1C[C@H](C)[C@H](CN(C)Cc2ccc(C(F)(F)F)cc2)Oc2ccc(NS(=O)(=O)c3ccc(Cl)cc3)cc2C1=O,58.5%

row,SMILES,inhibition
1,Cc1noc(C)c1S(=O)(=O)Nc1ccc2c(c1)C(=O)N([C@@H](C)CO)C[C@H](C)[C@H](CN(C)Cc1ccc(C(=O)Nc3ccccc3N)cc1)O2,104% (active)
2,O=C(Nc1ccccc1)C(=S)Nc1ccccc1,38.4%
3,C[C@@H]1CN([C@@H](C)CO)C(=O)c2cc(NC(=O)Nc3ccc4c(c3)OCO4)ccc2O[C@@H]1CN(C)Cc1ccc(Oc2ccccc2)cc1,66%
4,C=CCn1c(SCc2nc3ccccc3[nH]2)nnc1-c1cccc(C)c1,1.23%
5,O=C(Cn1cc(C(=O)C2CC2)c2ccccc21)Nc1ccccc1Cl,3.17%
6,Cc1c(C(=O)N2CCOCC2)[nH]c2ccc(OCc3ccccc3)cc12,34.1%
7,C[C@@H]1CN([C@H](C)CO)C(=O)Cc2cc(NC(=O)c3ccncc3)ccc2O[C@@H]1CN(C)Cc1ccncc1,-19.5%
8,Cc1ccc(S(=O)(=O)N(C)C[C@H]2Oc3ccc(NS(=O)(=O)c4ccccc4)cc3CC(=O)N([C@@H](C)CO)C[C@H]2C)cc1,-0.416%
9,Cc1cc(C)n2nc(SCC(=O)Nc3ccccc3[N+](=O)[O-])nc2n1,4.39%
10,Cn1c(OCc2cccnc2)nc2c1c(=O)n(Cc1ccc(Cl)c(Cl)c1)c(=O)n2C,27.8%
11,C[C@@H]1CN([C@H](C)CO)C(=O)c2cccc(NC(=O)c3cnccn3)c2O[C@@H]1CN(C)Cc1ccc(C(=O)Nc2ccccc2N)cc1,126% (active)
12,Nc1nnc(SCC(=O)Nc2ccc(F)c(Cl)c2)s1,10%
13,COc1ccc(OC)c(NC(=O)CSc2n[nH]c(-c3ccncc3)n2)c1,14.4%
14,COc1ccc(NC(=O)Nc2ccc3c(c2)CC(=O)N([C@@H](C)CO)C[C@H](C)[C@@H](CN(C)S(=O)(=O)c2cn(C)cn2)O3)cc1,-12.8%
15,COc1ccccc1CCNC(=O)c1cnccn1,4.1%
16,O=C(c1ccccc1)c1cnn(-c2ccc(Cl)cc2)n1,18.2%
17,O=C(c1ccccc1Br)N1CCN(c2ccc([N+](=O)[O-])c(NCc3cccnc3)c2)CC1,40.2%
18,CNC[C@@H]1Oc2ccc(NC(=O)Nc3ccc4c(c3)OCO4)cc2C(=O)N([C@H](C)CO)C[C@@H]1C,6.4%
19,C[C@H]1CN([C@@H](C)CO)C(=O)Cc2cc(NC(=O)Nc3ccc4c(c3)OCO4)ccc2O[C@H]1CN(C)Cc1ccc(C(=O)Nc2ccccc2N)cc1,127% (active)
20,COc1ccc(NC(=O)Nc2ccc3c(c2)C(=O)N([C@H](C)CO)C[C@H](C)[C@H](CN(C)C(=O)Nc2c(C)noc2C)OCCCC[C@@H](C)O3)cc1,-10.5%
